DT40 TDP1 no CPT = qHTS for Inhibitors of human tyrosyl-DNA phosphodiesterase 1 (TDP1): qHTS in cells in absence of CPT. Potency, µM (doses to about 46.2 µM), most hits filed as inhibitors. AID 686978, 2013. DT40 Tdp1-/- hTDP1 cells, no CPT, ATP luminescence, 48 h. 420,000 compounds, 15% hits; also: nearly all actives have a fitted effect of over 55% in size
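Stably hTDP1-transfected Tdp1-null chicken DT40 cells were treated with library compounds minus camptothecin and grown for at least 48 hr at 37 °C, after which cellular ATP was quantified by luminescence.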
HT1080NT lethal = kills 2HG-producing HT-1080-NT fibrosarcoma cells; HT-1080-NT fibrosarcoma viability, CellTiter-Glo ATP luminescence, 48 h; Potency, µM (series often up to 46.1 µM), actives largely listed as cytotoxic; 360,000 compounds, 1.6% hits; AID 686970;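 also: NT is the 2HG producing partner of a matched IDH1 knockdown line; nearly all actives have a fitted effect of over 55% in size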
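A 48-hour cytotoxicity screen used HT-1080-NT cells plated 2 hours before compound delivery. ATP-based CellTiter-Glo luminescence measured viability, normalized to DMSO and no-cell controls.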
HT1080 IDH1KD tx = toxicity to HT-1080 IDH1 knockdown cells (counter line) | HT-1080 IDH1 knockdown viability, ATP luminescence, 48 h | Potency, µM (series often up to 46.1 µM), usual class: cytotoxic | 360,000 compounds, 2% hits | AID 686971
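Assay cells: HT-1080 with IDH1 knockdown, 750 per well, RPMI/5% FBS. Exposure: 48 h at 37 °C following 2 h pre-incubation. Read: CellTiter-Glo luminescence; fitted concentration-response, curve class assigned.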
IL-1B inflam inh = inhibitors of inflammasome signaling (IL-1 beta secretion); THP-1 LPS/ATP IL-1B secretion, AlphaLISA, 16 h; hits give low values; activity change, % at 57.5 µM; 360,000 compounds, 4.7% hits; in the data active = activity change below about -50%; inconclusive = mostly about -30% to -49%
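THP-1 cells pretreated 1 hr with compounds (up to 57.5 uM final), then stimulated with LPS (250 ng/mL final) plus ATP (1.25 mM final); secreted IL-1B measured by AlphaLISA after 16 hr, decreased signal indicating inhibition.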
TDP1 cell CPT = growth inhibition of DT40 Tdp1-/-;hTDP1 cells with camptothecin (screen for TDP1 inhibitors) | chicken DT40 Tdp1-/-;hTDP1 cells + 20 nM CPT, ATP luminescence, 48 h | Potency, µM (doses to about 46.2 µM), usual class: inhibitors | 420,000 compounds, 12% hits | AID 686979; also: nearly all actives have a fitted effect of over 55% in size
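Chicken DT40 Tdp1-/- cells stably complemented with human TDP1 were seeded at 400 cells/well in medium containing 20 nM camptothecin, exposed to pin-transferred compounds, and grown at 37 °C for at least 48 hr. Viability was read as ATP luminescence.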
Numbers stand for hits; i = inactive; ? = inconclusive; nt = no result given. Shown are actives, neighbours in structure and some others; about 19% of the full set was active somewhere. Unless noted, calls follow the shape of the dose curve; as a rule, active = well fitted curve in the direction sought with a large enough effect; inconclusive = small, poorly fitted or top-dose-only effect, or another doubt; inactive = no such curve, though single readings can be large; an effect the other way counts as inactive or inconclusive.

SMILES	DT40 TDP1 no CPT	HT1080NT lethal	HT1080 IDH1KD tx	IL-1B inflam inh	TDP1 cell CPT
O=C(O)C1CCCC1	i	nt	nt	nt	i
COc1ccc(-c2nc(CN3CCCCC3CCc3ccccn3)c(C)o2)cc1 (configuration not stated)	?	i	i	i	i
CS(=O)(=O)c1ncc(Cl)c(C(=O)N(Cc2ccc(Cl)cc2)Cc2ccco2)n1	1.3µM	nt	nt	nt	0.65µM
CCC/C=C/c1ccc(CN2C(CC(C)C)C(=O)N(Cc3cn(CCOCOC)nn3)CCS2(=O)=O)cc1 (configuration not stated)	i	i	i	i	i
CCOc1ccc(C(=O)OCc2cc(=O)n3nc(C4CC4)sc3n2)cc1	i	nt	nt	nt	i
O=C(Cc1ccc(Cl)cc1Cl)Nc1cccc(S(=O)(=O)Nc2ccccc2F)c1	23µM	i	i	-102	15µM
COCCNC(=O)C1CCC(CNS(=O)(=O)c2ccc3c(c2)CC(C)N3C(C)=O)CC1 (configuration not stated)	i	nt	nt	nt	i
CCc1ccc(CC2S/C(=C(\C#N)C(C)=O)NC2=O)cc1 (configuration not stated)	2.3µM	i	?	i	1.6µM
COC(=O)c1ccc(Nc2cc(C)nc3ccccc23)cc1	18µM	18µM	21µM	-97	?
CCn1c(C)nc2cc(C(=O)N/N=C/c3ccc(O)c(O)c3O)ccc21	?	i	i	i	26µM
O=C(N/C(=C\c1cccc([N+](=O)[O-])c1)C(=O)N1CCOCC1)c1ccc([N+](=O)[O-])cc1	i	i	i	i	i
COc1ccccc1-c1noc(CCCC(=O)Nc2ccc(C(N)=O)cc2)n1	i	i	i	i	i
CCN1CC(CN(C)Cc2nc(-c3ccc(C(F)(F)F)cc3)no2)CC1=O (configuration not stated)	18.4µM	?	i	i	?
CC1=NN(C(=O)Cc2ccccc2)C(O)(c2cccnc2)C1 (configuration not stated)	5.17µM	?	?	i	4.61µM
COc1ccc(C(=O)N2CCC[C@@]3(CCN(C(=O)Nc4cccc(C#N)c4)C3)C2)cc1	i	nt	nt	nt	i
COc1ccc(C(=O)N/C(=C\c2ccco2)C(=O)NCCN2CCOCC2)cc1	i	i	i	i	i
CCN(c1ccccc1)S(=O)(=O)c1cccc(C(=O)NCC(c2ccco2)N2CCCC2)c1 (configuration not stated)	?	i	i	i	?
CNc1oc(/C=C/c2ccccc2)nc1C#N	i	i	i	i	i
COC(=O)[C@@]12CCCCN1[C@H](c1ccc(-c3cc(C(C)=O)cs3)c(OC)c1)[C@H]1C(=O)N(C)C(=O)[C@H]12	2.9µM	i	i	i	4.1µM
CCNC(=S)N/N=C(\C)c1ccc2ccccc2c1OC(F)F	16µM	i	i	i	23µM
CC(C(=O)NCc1ccccc1)n1c(Cc2cc(F)cc(F)c2)nc2ccccc21 (configuration not stated)	?	i	i	i	i
Cc1ccc(O)c(C(=O)c2cc(C(=O)NCCc3ccccc3)c(=O)n(CCc3ccccc3)c2)c1	16µM	i	i	i	?
CC(C)(C)NC(=O)CCN(/N=C/c1ccccc1F)C1=NS(=O)(=O)c2ccccc21	20.6µM	i	i	i	?
Cc1noc(C)c1-c1ccc(C(=O)NCCc2ccccc2)c2occc12	?	i	i	i	?
CCc1ccc(OCC(=O)NC(Cc2c[nH]c3ccccc23)C(=O)O)cc1 (configuration not stated)	i	nt	nt	nt	i
SMILES	DT40 TDP1 no CPT	HT1080NT lethal	HT1080 IDH1KD tx	IL-1B inflam inh	TDP1 cell CPT
Cc1nc2ccccc2c2oc(C(=O)NCc3ccccn3)cc12	?	i	i	i	?
COc1ccc(-c2nnc(CSc3nc4ccccc4c(=O)n3CC(C)C)o2)cc1OC	16µM	?	?	i	?
Cc1ccc2cc3cc(C(=O)N4CC(C)CC(C)C4)oc3nc2c1 (configuration not stated)	23µM	i	i	-53	?
CCN(CC)c1ccc(NC(=O)c2sc3nc(-c4ccccc4)cn3c2C)cc1	5.2µM	nt	nt	nt	3.7µM
O=C(NCC1CCCO1)c1ccc(COc2ccccc2)cc1 (configuration not stated)	i	i	i	i	i
CCCNC(=O)c1ccccc1NC(=O)c1ccc(CSc2ccccc2)cc1	20.6µM	i	i	i	?
COc1ccccc1NC(=O)C(=O)NCC(c1ccco1)N1CCc2ccccc21 (configuration not stated)	?	i	i	i	?

Compound activity (PubChem BioAssay)
